Measurements: PubChem BioAssay (NCATS)
Records with an inconclusive call do not appear. A number with no mark means an inactive call. Calls follow the shape of the dose curve; as a rule, active = well fitted cell-killing curve with a large enough effect; inconclusive = small, poorly fitted or top-dose-only effect; inactive = no such curve, though single readings can be large or run the other way.

test: qHTS of pediatric cancer cell lines to identify multiple opportunities for drug repurposing: Primary screen for Rh30 cells (AID 1347107); conditions: Rh30 rhabdomyosarcoma viability, CellTiter-Glo luminescence, 48 h; series mostly up to 46 µM; activity change, negative = cytotoxic: at the top concentration; also: nearly all actives have a fitted effect of over 75% in size
Method in brief: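 Cells (500-1,000/well) rested 5 h, then received compounds for 48 h; metabolically active cells were measured by CellTiter-Glo luminescence. Final concentrations spanned up to 46 µM (MIPE, 11-point) or 0.59 nM-46 µM (NPC, 8-point) in primary screens, 11-point in follow-ups.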
% is scaled to controls: 0 for no effect and ±100 for the full control effect.

Row | Structure (SMILES) | activity change, negative = cytotoxic
1 | CCOP(=O)(NC(C)C)Oc1ccc(SC)c(C)c1 (centres undefined) | 22.4% [at 92.7 µM]
2 | CC(O)=C(C#N)C(=O)Nc1cc(Br)ccc1Br | 9.67%
3 | C1CCC(NC2CCCCC2)CC1 | 12.6%
4 | O=C(N[C@@H](COc1ccc2[nH]c(=O)[nH]c2c1)c1ccccc1)c1cccn(Cc2ccc(F)c(F)c2)c1=O | -1.27%
